Source: PubChem BioAssay (National Center for Advancing Translational Sciences (NCATS))
D2 ag-1 – human D2 receptor agonism in beta-arrestin assay | P14416 | 360,000 compounds, 0.084% hits | activation, % (test concentration not listed) | AID 624465 | DiscoveRx PathHunter D2 beta-arrestin, luminescence, 90 min; 100% = 57 uM dopamine signal; in the data active means activation above about 40%; inconclusive means between about 15% and that limit
Target sequence (P14416 whole entry, looked up): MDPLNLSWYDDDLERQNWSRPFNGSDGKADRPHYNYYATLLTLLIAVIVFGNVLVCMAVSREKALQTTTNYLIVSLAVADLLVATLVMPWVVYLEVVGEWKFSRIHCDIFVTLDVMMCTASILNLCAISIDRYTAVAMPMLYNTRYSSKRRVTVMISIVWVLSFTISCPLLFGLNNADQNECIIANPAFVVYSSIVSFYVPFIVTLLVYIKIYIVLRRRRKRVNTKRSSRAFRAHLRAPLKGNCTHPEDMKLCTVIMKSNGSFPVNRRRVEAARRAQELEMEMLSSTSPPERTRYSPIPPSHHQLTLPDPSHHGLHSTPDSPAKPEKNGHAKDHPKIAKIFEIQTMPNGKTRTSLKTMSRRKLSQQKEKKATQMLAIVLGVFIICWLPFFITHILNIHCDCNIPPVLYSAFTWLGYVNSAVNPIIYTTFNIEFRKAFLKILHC
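DiscoveRx PathHunter D2 beta-arrestin cells (2,100/well) attached overnight, then compound-stimulated 90 min at 37 C in HBSS/10 mM HEPES/0.1% Tween-20 buffer; beta-galactosidase complementation read by luminescence after 1 h at ambient temperature. Dopamine 57 uM final (EC100) as control.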
D2 antag – antagonists of human D2 dopamine receptor | 340,000 compounds, 2% hits | P14416 | inhibition, % at 10 µM | HEK293 TREx D2 cells, calcium flux, dopamine EC80; in the data active means inhibition above about 30%; inactive means below that, where a call was filed; further: 0% is about no effect
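Overnight-induced (tetracycline, 30 C) HEK293 T-REx cells carrying force-coupled D2 receive a no-wash calcium dye, then compound, then EC80 dopamine at 180 s; signals are read kinetically throughout.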
D2 PAM-1 – human D2 receptor positive allosteric modulation | P14416 | DiscoveRx D2 beta-arrestin cells, luminescence, 90 min; 100% = 57 uM dopamine signal | potentiation, % (no concentration beside the values) | 360,000 compounds, 0.23% hits; in the data active means potentiation above about 50%; inconclusive means mostly about 30% to 49%
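PathHunter D2 cells, attached overnight at 37 deg C, received compound in DMSO plus dopamine at EC20 (50 nM final) for 90 min at 37 deg C. Beta-arrestin recruitment was read as luminescence after 1 h with detection reagent at ambient temperature.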
D2 ag-2 – D2 dopamine receptor (human) agonism; HEK293 T-REx D2 cells, calcium flux agonist mode; AID 485358; activation, % at 2 µM; 340,000 compounds, 0.53% hits;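 active means activation over 3 SD above normal in the single-dose calcium agonist read, cut at about 30% in these data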; further: 0% is about no effect
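In this primary screen, compounds producing a positive calcium signal within 180 s of addition to tetracycline-induced, force-coupled HEK293 Trex D2 cells are flagged; cells are dye-loaded with a no-wash calcium kit beforehand.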
D2 PAM-2 – positive allosteric modulators of human D2 dopamine receptor; P14416; HEK293 T-REx D2, calcium flux, EC20 dopamine potentiation; potentiation, % at 10 µM; 340,000 compounds, 0.34% hits; AID 485347;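 active means potentiation over 3 SD above the plate norm, cut at about 30% in these data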; further: 0% is about no effect
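Primary screen. Calcium kinetics in induced HEK293 T-REx D2 cells: compound pre-addition 180 s, EC20 dopamine, 180 s more.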
* hit, by the source's call; u = inconclusive; x = not tested or not shown; ! = not confirmed by another sample. Rows were chosen to be rich in hits. Some 2.4% of all compounds tested hit in one or more screens of this group.

SMILES	D2 ag-1	D2 antag	D2 PAM-1	D2 ag-2	D2 PAM-2
CCC(=O)N1c2ccccc2CC1C(=O)NCCc1cc(OC)c(OC)c(OC)c1 (stereo not drawn)	x	x	x	1	-1
Cc1cc(C)cc(CSc2ccc(S(=O)(=O)N3CCCC3)cn2)c1	0	0	0	1	-13
CCN(C(=O)COC(=O)c1ccc([N+](=O)[O-])o1)C1CCCCC1	0	x	1	x	x
O=C(NC1CC2CCC(C1)N2Cc1ccccc1)c1cccc(F)c1 (stereo not drawn)	4	71*	-7	1	-25
COc1cccc(C(=O)NC2CC3CCCC(C2)N3CC(=O)Nc2ccccc2C(F)(F)F)c1 (stereo not drawn)	1	-21	-5	1	-16
O=[N+]([O-])c1nn(-c2ccc3c(c2)OCCO3)n(O)c1=NCc1ccccc1Cl	12	24	54*	0	-2
N/C(=N\OC(=O)c1ccc2c(c1)OCO2)c1cccnc1	u	-5	79*	0	-5
O=C(c1cc2ccccc2o1)N1CCN(Cc2ccc3c(c2)OCO3)CC1	-1	78*	-33	-1	-19
CC(C)(C)n1nnnc1CN1CCN2CCCC2C1 (stereo not drawn)	1	37*	0	1	14
O=[N+]([O-])c1cccc(NC(=S)NCCc2ccccc2)c1	-6	80*	-32	-1	7
COc1cccc(CNS(=O)(=O)c2cc(Br)cc3c2N(C(C)=O)C(C)C3)c1 (stereo not drawn)	-1	40*	-13	0	-23
O=C(OCCN1C(=O)c2cccc3c(N4CCOCC4)ccc(c23)C1=O)c1cc(Cl)cc(Cl)c1	x	3	x	48*	-2
COc1cc2cc(CNc3ccccc3)c(=O)n(CC(=O)Nc3cccc(Cl)c3C)c2cc1OC	x	x	x	3	-8
CCOC(=O)C1CCCN(Cc2nc(N)nc(Nc3ccccc3OC)n2)C1 (stereo not drawn)	-4	34*	-6	-1	-10
O=C(Cc1ccccc1)NCC(=O)N1CCCC1	-3	35*	-6	2	5
COc1ccc(NC(=O)c2cc3cc(C)ccc3n2C)c(OC)c1	1	34*	-6	0	0
COCCNC(=O)C1(C)CCCN(CCSc2ccccc2)C1 (stereo not drawn)	5	x	-2	x	x
Cc1cc(NNC(=O)c2ccccc2)nc(NNC(=O)c2ccccc2)n1	9	34*	2	0	-23
CCCC1=Nc2cc(C(=O)NC3CCCCC3)ccc2Sc2ccc(C)cc21	x	x	x	0	12
COc1ccccc1N1CCN(CC(=O)Nc2ccc(C)c(F)c2)CC1	-4	-8	-37	-1	0
COC1CCCN(C(=O)c2ccc3oc(Cc4ccc(Cl)cc4)nc3c2)C1 (stereo not drawn)	-1	31*	7	-1	-9
COc1ccc(C(=O)NCC(=O)N2CCCC(C(F)(F)F)C2)cc1OC (stereo not drawn)	3	-9	-10	1	-1
CCCCOc1ccc(CNC(=O)c2cccc(NC(=O)N3CCSc4ncccc43)c2)cc1	x	x	x	-1	6
Fc1ccc(NC(=S)NC2CC3CCCC(C2)N3Cc2cccs2)cc1 (stereo not drawn)	-4	15	-23	0	-13
CCOc1ccccc1N1CCN(CC(O)COC2CCCc3ccccc32)CC1 (stereo not drawn)	-1	78*	-7	6	-34
SMILES	D2 ag-1	D2 antag	D2 PAM-1	D2 ag-2	D2 PAM-2
CCc1nc(SCc2ccccc2C)n[nH]1	-5	1	-16	1	-2
CCOC(=O)c1c(NC(=O)Cn2c(=O)oc3ccccc32)oc(C)c1C(C)=O	6	31*	-12	-1	17
O=C(NC1CCN(Cc2ccccc2)CC1)c1ccc2c(c1)OCCCO2	-4	30*	-30	1	-23
O=C(NN1CCN(Cc2ccccc2)CC1)c1ccc(Cl)cc1	0	67*	-27	2	-38
COc1cccc(C(=O)O[C@@H]2[C@H](Cc3ccccc3)NS(=O)(=O)[C@H]3C[C@@H]4C=C[C@]23O4)c1	-4	2	-6	0	1
CC(CN(C)C)CN1c2ccccc2Sc2ccccc21 (stereo not drawn)	0	76*	-33	0	-21
Fc1ccccc1NC(=S)N1CCN(c2ccccn2)CC1	-1	0	5	11	7
CC(C)c1ccc(NC(=O)C2Cc3c(-c4cccc(F)c4)ccnc3O2)cc1 (stereo not drawn)	-3	x	-1	x	x
CC(=O)c1c(C)[nH]c(C(=O)OCC(=O)Nc2ccccc2Cl)c1C	5	20	-2	1	5
O=C(CCn1c(=O)c2sccc2n(CC(=O)Nc2ccccc2)c1=O)NCc1ccccc1Cl	x	x	x	0	11
CC(CN1c2ccccc2Sc2ccccc21)N(C)C (stereo not drawn)	-6	54*	-17	1	-26
CCc1nc2nc(C)c(NS(=O)(=O)c3ccc(Br)s3)c(=O)n2[nH]1	4	-30	11	-1	31*
CCOC(=O)C1=C(COC(=O)COc2ccc(Br)cc2)NC(=O)NC1C (stereo not drawn)	6	83*	15	0	0
CCOc1nc(NCCC2=CCCCC2)nc(N2CCOCC2)n1	-3	-15	0	0	6
CC(C)CCN1CCN(Cc2cccc(C(F)(F)F)c2)CC1CCO (stereo not drawn)	1	76*	-17	-2	-33
COc1ccccc1N1CCN(CC(O)COc2cccc3ccccc23)CC1 (stereo not drawn)	-6	86*	-38	2	-31
COc1ccccc1N1CCN(Cc2cc3c(cc2Br)OCCO3)CC1	-18	104*	-18	-1	-27
O=C(CNC(=O)c1sc2ccccc2c1Cl)NCc1cccc(C(F)(F)F)c1	0	-5	-10	0	-4
O=C(CN1CCc2ccccc2C1)Nc1ccccc1C(F)(F)F	13	4	-2	34*	-4
CCOC(=O)c1c(C)oc2ncnc(Nc3ccc(OC)c(OC)c3)c12	x	x	x	0	10
CC(C)n1cnc2c(Nc3ccc(C(=O)O)cc3)nc(Cl)nc21	-2	-16	1	0	10
CCOC(=O)C1CCN(C(c2ccc(SC)cc2)c2c(O)cc(C)n(Cc3ccco3)c2=O)CC1 (stereo not drawn)	x	x	x	6	-7
Cc1ccc(CNC(=O)c2ccc(-n3cnc4cccnc43)cc2)cc1	x	x	x	0	6
CC(=O)Oc1c(-c2ccc(Br)o2)oc2ccccc2c1=O	-5	-1	-6	2	9
